Screening data deposited in PubChem BioAssay by National Center for Advancing Translational Sciences (NCATS).
Compounds with a hit are over-represented: about 12% of the library has one in this group of screens.
BAZ2B inh – qHTS Assay for Inhibitors of BAZ2B | AlphaScreen BAZ2B-H3K14Ac peptide displacement | Potency, µM (highest dose often 114 µM), without a hit: at the top dose activity change, negative = inhibition, usual class: inhibitors | hit rate 4.4% among 360,000; further: on the % scale 0 is the no-effect control and ±100 the full control effect; nearly all actives have a fitted effect of over 60% in size
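AlphaScreen luminescence quantifies BAZ2B engagement of H3K14Ac peptide; the protein and biotinylated peptide are both at 50 nM final, buffer PBS pH 7.4 with 0.01% Tween-20, all steps at room temperature.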
HP1b binding inh – HTS for Inhibitors of HP1-beta Chromodomain Interactions with Methylated Histone Tails; Chromobox protein homolog 1 (Homo sapiens), P83916; AlphaScreen HP1-beta / biotin-H3K9me3 peptide binding; Potency, µM (doses to about 114 µM), inactives show top-dose activity change, negative = inhibition, actives largely listed as inhibitors; hit rate 0.56% among 390,000; further: nearly all actives have a fitted effect of over 70% in size
Target sequence (P83916 whole entry, looked up): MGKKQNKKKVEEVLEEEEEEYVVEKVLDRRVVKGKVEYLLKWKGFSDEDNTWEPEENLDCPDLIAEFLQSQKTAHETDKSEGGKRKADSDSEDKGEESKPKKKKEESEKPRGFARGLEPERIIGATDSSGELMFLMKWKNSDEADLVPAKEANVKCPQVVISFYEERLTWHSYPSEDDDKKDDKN
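HP1-beta protein (50 nM final) preincubated 30 min at room temperature with biotinylated H3(1-18)K9me3 peptide (50 nM) in PBS pH 7.4, 0.01% Tween-20, then compound added for 30 min. AlphaScreen streptavidin donor/nickel chelate acceptor beads (10 ug/mL final), 30 min dark, luminescence read.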
JMJD2A Tudor – qHTS Assay for Inhibitors of JMJD2A-Tudor Domain; Lysine-specific demethylase 4A (Homo sapiens), O75164; Potency, µM (highest dose often 114 µM), for inactives: at the highest dose activity change, negative = inhibition, hits mostly inhibitors; AlphaScreen JMJD2A-Tudor / H3K4me3 peptide binding; hit rate 4.4% among 390,000; further: on the % scale 0 is the no-effect control and ±100 the full control effect; nearly all actives have a fitted effect of over 50% in size
Sfp PPTase inh – qHTS Assay for Inhibitors of Bacillus subtilis Sfp phosphopantetheinyl transferase (PPTase). 4'-phosphopantetheinyl transferase ffp (Bacillus subtilis), Q9F4F7. hit rate 3.5% among 310,000. Biochemical Sfp PPTase activity, qHTS. Potency, µM, without a hit: largest response in the series, negative = inhibition, most hits filed as inhibitors;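 further: the enzyme is Sfp with the accession as filed and its product quenches rhodamine fluorescence; 0% = enzyme reaction without inhibitor and -100% = no enzyme wells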
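After 15 min at room temperature with compound, 15 nM Sfp received 5 uM rhodamine-CoA plus 12.5 uM BHQ-2-ybbR (50 mM Hepes pH 7.6, 10 mM MgCl2). Rate came from the fluorescence difference over 30 min, ex 525/em 598 nm.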
L3MBTL1 inh – qHTS Assay for the Inhibitors of L3MBTL1 | Lethal(3)malignant brain tumor-like protein 1 (Homo sapiens), Q9Y468 | AlphaScreen L3MBTL1–H3K9me1 peptide binding | Potency, µM (highest dose often 57.1 µM), without a hit: top-dose activity, negative = inhibition, actives largely listed as inhibitors | hit rate 0.66% among 230,000; further: on the % scale 0 is the no-effect control and ±100 the full control effect; nearly all actives have a fitted effect of over 60% in size
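L3MBTL1 50 nM + b-AHA-H3(1-15)K9me1 75 nM, 30 min RT; compound added, 30 min RT; streptavidin donor/Ni-chelate acceptor beads 10 ug/mL each final, 30 min RT dark; AlphaScreen read.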
G9a inh – qHTS Assay for Inhibitors of Histone Lysine Methyltransferase G9a; Histone-lysine N-methyltransferase EHMT2 (Homo sapiens), Q96KQ7; G9a H3K9 monomethylation, AlphaScreen, 2 h; Potency, µM (top dose mostly 102 µM), without a hit: top-dose activity, negative = inhibition, hits mostly inhibitors; hit rate 8.8% among 350,000; AID 504332, 2011; further: on the % scale 0 is the no-effect control and ±100 the full control effect; nearly all actives have a fitted effect of over 75% in size
Target sequence (Q96KQ7 913-1193 limits assumed): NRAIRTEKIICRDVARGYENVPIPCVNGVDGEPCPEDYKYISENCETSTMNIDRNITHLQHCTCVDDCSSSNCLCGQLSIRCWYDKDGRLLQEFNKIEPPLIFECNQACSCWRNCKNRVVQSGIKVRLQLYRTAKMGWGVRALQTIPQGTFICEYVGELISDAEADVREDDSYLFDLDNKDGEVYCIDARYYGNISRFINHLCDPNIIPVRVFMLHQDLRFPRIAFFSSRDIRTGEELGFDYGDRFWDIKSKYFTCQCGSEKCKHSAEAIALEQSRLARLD
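AlphaScreen read-out: biotin-H3K9 peptide (500 nM) methylation by 20 nM enzyme with 20 uM SAM, 2 h at room temperature after 15 min compound preincubation; anti-monomethyl H3K9 antibody plus donor/acceptor beads, 10 min dark.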
* = called active by the depositor; [ ] = remark or other dose. The call rests on the fitted dose curve; in most records, active means well fitted curve in the direction sought with a large enough effect; inconclusive means small, poorly fitted or top-dose-only effect, or another doubt; inactive means no such curve, though single readings can be large; an effect the other way counts as inactive or inconclusive. Potency means the concentration at half of the fitted maximal effect.

For Cc1cc(C)c2nc(N(CCN(C)C)C(=O)c3ccc(S(=O)(=O)N(C)CC4CCCO4)cc3)sc2c1 (stereo unspecified) the results were BAZ2B inh inconclusive, HP1b binding inh -15%, JMJD2A Tudor inconclusive, Sfp PPTase inh inconclusive and G9a inh 79µM*.
CCCCS(=O)(=O)c1nc(-c2ccc(Br)cc2)cc(-c2ccccc2)c1C#N was read as BAZ2B inh 41%, HP1b binding inh 94%, JMJD2A Tudor -2% and G9a inh 27%[59 µM].
For COc1cccc(NC=C2C(=O)OC(C)(C)OC2=O)c1 the results were BAZ2B inh 0%, HP1b binding inh 19%, JMJD2A Tudor -4%, Sfp PPTase inh 10%, L3MBTL1 inh 2% and G9a inh 22%.
For CC(c1ccccc1)N1C(=O)c2ccc(C(=O)Nc3ccc(Br)cc3C(=O)O)cc2C1=O (stereo unspecified) the results were BAZ2B inh -8%, HP1b binding inh -11%, JMJD2A Tudor 50µM* and Sfp PPTase inh 24%.
For CCNc1ccc(C(=O)OCC(=O)NC(=O)NCC(C)C)cc1[N+](=O)[O-] the results were BAZ2B inh -15%, HP1b binding inh 20%, JMJD2A Tudor 9%, Sfp PPTase inh 3%, L3MBTL1 inh -1% and G9a inh 3%.
O=C(CN1CCc2ccccc2C1)NCc1ccco1 was read as BAZ2B inh 14%, HP1b binding inh 25%, JMJD2A Tudor -14%, Sfp PPTase inh 7% and G9a inh inconclusive.
For Cc1ccc(NC(=O)c2cccc3cccnc23)cc1 the results were BAZ2B inh -2%, HP1b binding inh 25%, JMJD2A Tudor -5%, Sfp PPTase inh -2% and G9a inh 16%[59 µM].
CCOc1cccc(-c2c(C(=O)N/N=C(\C)c3ccncc3)nnn2-c2nonc2N)c1 was read as BAZ2B inh -9%, HP1b binding inh 43%, JMJD2A Tudor -17% and Sfp PPTase inh 15%.
`N#C/C(=C\c1c(Oc2ccc(Br)cc2)nc2ccccn2c1=O)c1nc2ccccc2s1` gave BAZ2B inh -10%, HP1b binding inh 20%, JMJD2A Tudor -33% and G9a inh 2.8µM*.
`O=c1[nH]c(=S)[nH]c2nc(-c3cccs3)cc(C(F)(F)F)c12` gave BAZ2B inh -6%, HP1b binding inh 36%, JMJD2A Tudor -15%, Sfp PPTase inh 6% and G9a inh 79µM*.
`C=C(CN(C)C)C(=O)c1ccc2c(c1)OCO2` gave HP1b binding inh inconclusive and JMJD2A Tudor 14µM*.
Screening Cc1c(C)n(Cc2ccc(F)cc2)c2ccc(C(=O)NCCCN3CCOCC3)cc12 returned BAZ2B inh 28µM*, HP1b binding inh inconclusive, JMJD2A Tudor 45µM* and Sfp PPTase inh -19%.
COc1ccc(C(=O)NCc2nnc(SCC(=O)c3ccccc3)o2)cc1 was read as BAZ2B inh -19%, HP1b binding inh 40%, JMJD2A Tudor -2%, Sfp PPTase inh -6% and G9a inh 10%[59 µM].
Screening COc1ccccc1-n1c(SCC(=O)NC2CC2)nc2ccccc2c1=O returned BAZ2B inh 10%, HP1b binding inh 37%, JMJD2A Tudor -10%, L3MBTL1 inh -3% and G9a inh -22%[59 µM].
`Cc1c2ccccc2cc(Cc2ccccc2)[n+]1C` gave BAZ2B inh -13%, HP1b binding inh 28%, JMJD2A Tudor -1%, Sfp PPTase inh -8%, L3MBTL1 inh -9% and G9a inh 28µM*.
Screening O=C(CN1C(=O)/C(=C\c2cccc(Br)c2)Oc2ccccc21)NCCCN1CCOCC1 returned BAZ2B inh -6%, HP1b binding inh 58%, JMJD2A Tudor 45µM*, Sfp PPTase inh -24% and G9a inh 17%[59 µM].
O=C1OC[C@H]2CCCN2C(=O)[C@@H](CC(=O)N(CCO)Cc2ccccc2)C/C=C\CC[C@H]1Cc1ccc(F)cc1 was read as HP1b binding inh 39%, JMJD2A Tudor -13% and L3MBTL1 inh 28%.
CCc1c(C)sc(NC(=O)c2cc(-c3ccc(O)cc3)on2)c1C#N was read as BAZ2B inh 8%, HP1b binding inh 14%, JMJD2A Tudor -6%, Sfp PPTase inh -3% and G9a inh 45µM*.
COc1ccc(-c2coc3c2c(C)cc2oc(=O)c(CC(=O)O)c(C)c23)cc1 was read as BAZ2B inh -20%, HP1b binding inh 27%, JMJD2A Tudor -23% and G9a inh -19%[59 µM].
For CC(C)NC(=S)N/N=C/c1cc(Br)ccc1O the results were BAZ2B inh 18µM*, HP1b binding inh inconclusive, JMJD2A Tudor 50µM*, Sfp PPTase inh 7%, L3MBTL1 inh inconclusive and G9a inh 3%[59 µM].
`Cn1c(=O)c2c(nc(CN3CCN(C(c4ccccc4)c4ccccc4)CC3)n2CCCO)n(C)c1=O` gave BAZ2B inh 1%, HP1b binding inh 15%, JMJD2A Tudor -8%, Sfp PPTase inh 4% and G9a inh -3%.
`O=C(/C=C/c1ccco1)NC(=S)Nc1ccccn1` gave BAZ2B inh 56µM*, HP1b binding inh -25%, JMJD2A Tudor 79µM*, Sfp PPTase inh inconclusive and G9a inh inconclusive.
For COc1ccccc1NS(=O)(=O)c1cc(NC(=O)c2ccccc2C)ccc1N1CCOCC1 the results were HP1b binding inh 9% and JMJD2A Tudor -15%.
